# Experimental data taken from the supplement of paper PMC6555819.
# Columns and labels:
# Experiment in all cases: PBM binding z-score (relative to random genomic background probes); higher = stronger binding; sequences stand for … in GC…GCGATTGACAGCGTAGAATGAAGG
# [1] = test system: PPARg:RXRa IVT, anti-PPARg (NR concentration 270 nM, RXRa partner concentration 90 nM)
# In short: (§1)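 For binding z-scores, the reference was random background probes on custom Agilent 4×180K protein-binding microarrays. These arrays were incubated 1 h with ligand-free nuclear receptor dimers in PBS pH 7.4, 2% milk, 0.02% Triton X-100, 1 mM DTT, 0.2 mg/mL BSA and 0.4 mg/ml salmon testes DNA. Fluorescence was scanned after antibody detection of each partner (one per run) and regression-normalized.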
# [2] = test system: PPARg DBDmut:RXRa IVT, anti-PPARg (DBD mutation: PPARg1 K132A/R137A, NR concentration 270 nM, RXRa partner concentration 90 nM)
# In short: as §1
# [3] = test system: PPARg DBDmut IVT, anti-PPARg (DBD mutation: PPARg1 K132A/R137A, NR concentration 270 nM)
# In short: as §1
# [4] = test system: PPARg homodimer (NR concentration 180 nM)
# In short: as §1
# [5] = test system: PXR:RXRa (NR concentration 270 nM, RXRa partner concentration 90 nM)
# In short: as §1
# [6] = test system: PXR homodimer (NR concentration 270 nM)
# In short: as §1
# [7] = test system: RARa:RXR (NR concentration 270 nM, RXRa partner concentration 90 nM)
# In short: as §1
# [8] = test system: RARa homodimer (NR concentration 270 nM)
# In short: as §1
# [9] = test system: RARb:RXRa (NR concentration 270 nM, RXRa partner concentration 90 nM)
# In short: as §1
# [10] = test system: RARb homodimer (NR concentration 270 nM)
# In short: as §1
# [11] = test system: RARg:RXRa (NR concentration 270 nM, RXRa partner concentration 90 nM)
# In short: as §1
# [12] = test system: RARg homodimer (NR concentration 270 nM)
# In short: as §1
# [13] = test system: RXRa DBDmut IVT, anti-RXR (DBD mutation: RXRa K156A/R161A, NR concentration 90 nM)
# In short: as §1
# [14] = test system: RXRa homodimer (NR concentration 180 nM)
# In short: as §1
# [15] = test system: THRa:RXRa (NR concentration 90 nM, RXRa partner concentration 90 nM)
# In short: as §1
# [16] = test system: THRa homodimer (NR concentration 90 nM)
# In short: as §1
# [17] = test system: VDR homodimer (NR concentration 270 nM)
# In short: as §1
Sequence,PBM binding z-score [1],PBM binding z-score [2],PBM binding z-score [3],PBM binding z-score [4],PBM binding z-score [5],PBM binding z-score [6],PBM binding z-score [7],PBM binding z-score [8],PBM binding z-score [9],PBM binding z-score [10],PBM binding z-score [11],PBM binding z-score [12],PBM binding z-score [13],PBM binding z-score [14],PBM binding z-score [15],PBM binding z-score [16],PBM binding z-score [17]
AGAATGAGGTCATACGTAGATCAGGGAAGAAAGT,6.69,1.6,2.79,2.06,4.89,1.94,5.04,1.17,4.84,3.6,6.31,5.97,4.7,6.67,4.18,3.25,4.56
TCTCGGAGGACACCAAAGGTCAGAGCTCGACATC,1.71,-0.171,-0.615,3.42,4.41,0.454,4.86,1.44,4.21,4.64,4.82,5.32,0.814,4.15,3.65,1.2,1.11
TACCCTAGGTCATGGGCCAGTATACCACGCGAAC,3.86,1.09,0.696,2.52,2.07,0.812,3.19,0.836,4.11,3.19,4.53,4.92,0.55,4,3.26,2.22,1.35
CGAACTAGGTCAAGGACAGTAAATCTCCGCACGC,7.98,5.28,4.25,3.13,1.1,0.317,2.19,0.685,3.67,2.91,4.01,4.54,1.47,2.55,3.16,2.01,0.575
CATACAGGGTCGGCTAGGCCAGAGTAGGGACGGC,0.00635,-0.399,-0.0958,-0.0997,-0.0911,-0.146,0.408,-0.15,1.13,0.799,0.866,1.16,-0.309,0.983,0.966,-0.41,0.745
CGAACAAGGTCATCCAGGACAGTGAATACATTGA,5.07,3.54,2.64,3.58,5.44,7.22,5.39,2.04,5.19,4,6.28,6.49,4.2,6.46,4.53,3.3,4.92
TCTAGTTGGTCTAAGGTCACACACTCGAAATGCG,3.51,1.67,1.64,4.05,4.79,2.22,5.04,2.5,3.76,4.29,4.63,4.37,2.21,4.71,4.63,5.66,2.99
CCTACTGGGCCAAAGGTGATTGATTCCAATGCTC,5.36,0.238,0.204,0.439,0.0253,-0.311,0.327,-0.309,0.815,0.601,0.547,0.234,-0.2,0.624,0.0559,-0.0264,0.165
GATACAGGGTCAGCTACAGGCCAGAGTATGGAAA,2.25,0.112,-0.146,1.47,2.17,-0.273,3.3,0.244,4.02,2.99,5.37,4.29,1.25,4.23,2.83,0.162,0.801
CGCACTAGGTCATCCAGGACAGTGAATACATTGA,8.07,2.66,1.65,1.92,1.97,0.888,2.65,0.479,3.88,3.11,3.99,4.51,2.26,2.76,3.73,2.4,1.76
CCTACGGGGCCACGAAAGGTCATTGATTCAGTGA,2.93,-0.766,-1.47,3.09,6.2,2.54,5.88,0.351,4.55,5.16,5.49,5.3,0.662,5.74,4.64,0.878,2.64
ATCGAAAGGTCGTGAGGTAAGTATACAGAAAGGC,2.1,1.96,0.952,2.1,3.42,0.535,4.43,1.16,3.99,2.76,4.63,3.93,1.25,5.18,3.09,1.01,1.24
ACTAGTTGGTCAGCTGAGGTCACACCCAATTCGG,2.55,1.1,0.595,2.35,5.14,1.25,4.27,0.354,3.57,4.33,3.85,3.86,1.34,3.47,5,4.84,2.67
CCTACTGGACCAAGGTCATTGATCAGTCAAAGCA,2.23,0.0744,0.144,2.59,3.88,1.96,3.91,0.91,3.23,3.4,3.7,2.94,1.91,3.39,3.43,2.69,3.61
CGTCCAAGGTCAATGCTAGATCAGTGAAAGCATT,3.17,-0.125,0.742,2.99,3.36,0.745,3.86,1.18,4.94,3.73,5.61,5.86,3.56,4.83,3.51,1.97,2.34
AGTCAAAGTTCATCTAGGTAACATAAGATATGCT,3.9,1.75,1.67,2.88,5.28,6.9,4.2,1.96,4.94,3.71,5.69,6.1,4.79,4.84,3.19,0.324,5.55
TATACAAGGTCAAAGGCCAGAGTACGAATGTCGA,5.15,1.68,2.18,2.34,4.53,0.743,5.37,0.491,5.27,4.35,6.25,6.16,2.92,6.51,3.86,2.1,2.78
